A selection: hits, their analogues and other compounds. The true share with any hit is near 3.3%.
SARS PLpro yeast: blocks SARS-CoV papain-like protease in a yeast assay; S. cerevisiae expressing SARS-CoV PLpro, growth rescue; actives 0.19% (n = 330,000); Potency, µM (doses to about 32.9 µM), for the others: at the highest dose activity, positive = growth rescue, most hits filed as activators; calls by dose curve; note: 0% is about no effect; nearly all actives have a fitted effect of over 55% in size
LmPK inhibitor: inhibitors of Leishmania mexicana pyruvate kinase. Q27686. purified LmPK, Kinase-Glo ATP luminescence, 1 h. Potency, µM (top dose mostly 57.5 µM), without a hit: at the top dose activity change, negative = inhibition, actives largely listed as inhibitors. actives 0.37% (n = 290,000). AID 1721; note: % is set by controls: 0 for no effect and ±100 for the full control effect
Target sequence (Q27686 whole entry, looked up): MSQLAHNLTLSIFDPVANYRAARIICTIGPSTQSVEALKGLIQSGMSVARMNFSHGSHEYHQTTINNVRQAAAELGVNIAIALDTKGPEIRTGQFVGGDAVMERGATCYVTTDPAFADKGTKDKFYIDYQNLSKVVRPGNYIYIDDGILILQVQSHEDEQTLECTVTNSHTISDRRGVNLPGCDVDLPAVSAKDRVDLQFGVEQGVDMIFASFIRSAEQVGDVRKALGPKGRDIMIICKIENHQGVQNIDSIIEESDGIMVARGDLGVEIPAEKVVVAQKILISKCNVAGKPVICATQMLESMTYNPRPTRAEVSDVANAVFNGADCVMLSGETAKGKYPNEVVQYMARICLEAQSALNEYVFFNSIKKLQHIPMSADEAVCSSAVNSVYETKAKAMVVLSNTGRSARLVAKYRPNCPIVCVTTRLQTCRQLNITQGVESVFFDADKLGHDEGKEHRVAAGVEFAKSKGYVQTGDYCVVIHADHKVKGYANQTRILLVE
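In 50 mM imidazole pH 7.2 with 7 mM MgCl2, LmPK (0.1 nM) turned over PEP (0.5 mM) and ADP (0.1 mM) for 1 h at room temperature. Luciferase read-out of ATP.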
NS1 function inh: influenza NS1 inhibition. Potency, µM (series often up to 46.1 µM), without a hit: at the highest dose activity, positive = more growth. actives 0.4% (n = 270,000). AID 2326; calls by dose curve; note: actives are rising curves; nearly all actives have a fitted effect of over 50% in size
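Recovery from NS1-induced slow growth read by OD600 in budding yeast switched to galactose assay medium (pH 6.0, -URA) at 1:100 dilution. Compound 23 nl per well; the matching strain lacking NS1 serves as control.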
RE007 growth inh: less growth of the S. pombe RE007 Vpr strain | S. pombe RE007 Vpr strain, BacTiter-Glo ATP luminescence, 24 h | Potency, µM (top dose mostly 92.2 µM), for the others: top-dose activity change, negative = less growth, usual class: inhibitors | actives 0.21% (n = 360,000) | AID 651644; active = well fitted falling curve with a large enough effect; inconclusive = small, poorly fitted or top-dose-only effect; inactive = no such curve, though single readings can be large or run the other way; note: % is set by controls: 0 for no effect and ±100 for the full control effect; nearly all actives have a fitted effect of over 50% in size
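Fission yeast RE007 carrying one integrated HIV-1 vpr copy, seeded at OD 0.01 in PMG+AL medium with 23 nL pinned compound. Grown 24 h at 30 degrees; viability read by BacTiter-Glo luminescence after 5 min.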
Sm TGR inh: blocks Schistosoma mansoni thioredoxin glutathione reductase; purified TGR, DTNB reduction, TNB absorbance 405 nm; Q962Y6; actives 3% (n = 360,000); AID 485364; Potency, µM (doses to about 114 µM), for inactives: top-dose activity change, negative = inhibition, usual class: inhibitors; note: % is set by controls: 0 for no effect and ±100 for the full control effect; nearly all actives have a fitted effect of over 60% in size
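First, TGR (20 nM dispensed) and NADPH were mixed with compound. Second, a 15 min room-temperature incubation followed. Third, further NADPH and then DTNB were added to start the reaction. Finally, TNB absorbance was monitored kinetically.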
Tb PYK inh: inhibitors of Trypanosoma brucei pyruvate kinase | Q57TT1 | TbPYK enzyme, Kinase-Glo Plus ATP luminescence, 45 min | Potency, µM (doses to about 76.8 µM), without a hit: top-dose activity, negative = inhibition, hits mostly inhibitors | actives 0.12% (n = 410,000) | AID 624173; note: % is set by controls: 0 for no effect and ±100 for the full control effect; nearly all actives have a fitted effect of over 50% in size
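Activity of T. brucei pyruvate kinase was followed by Kinase-Glo Plus luminescence after the enzyme reacted 45 min at room temperature with 130 uM ADP (final) and substrate. Test compounds were added before ADP at multiple concentrations.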
* marks the source's active call; other numbers are inactive results; u = inconclusive; x = not tested or not shown; ! = a repeat was not active; [ ] = dose if it differs, or a comment. Unless noted, calls come from the whole dose curve; as a rule, active = well fitted curve in the direction sought with a large enough effect; inconclusive = small, poorly fitted or top-dose-only effect, or another doubt; inactive = no such curve, though single readings can be large; an effect the other way counts as inactive or inconclusive. Potency is the fitted concentration of half-maximal effect.

SMILES | SARS PLpro yeast | LmPK inhibitor | NS1 function inh | RE007 growth inh | Sm TGR inh | Tb PYK inh
O=C(C1CCC(Cn2c(=O)c3sccc3n(Cc3cccc(F)c3)c2=O)CC1)N1CCCCC1 (stereo not drawn) | x | x | x | x | -6% | 4%
COc1ccc(C(=O)Oc2ccc(C)cc2)cc1S(=O)(=O)N1CCOCC1 | x | x | x | 4% | x | -11%
O=C(O)c1cc(/C=C/c2ccc(N3CCOCC3)cc2)nc2ccccc12 | -9% | u | 11% | 16µM* | 40% | -21%
Cc1ccc(N=c2c([N+](=O)[O-])nn(-c3ccc4c(c3)OCCO4)n2O)cc1F | 0% | 12% | x | 11% | -36% | -6%
COc1ccc(C(c2c(O)cc(C)n(Cc3ccco3)c2=O)N2CCCCC2)cc1OC (stereo not drawn) | x | x | x | x | 7.9µM* | -8%
Cc1cccc2nc(CSc3ccc(Cl)cc3)cn12 | -1% | -18% | -33% | u | 0% | 2%
Cc1cccc(N2CCN(C(=O)CN3CCSc4ccccc43)CC2C)c1 (stereo not drawn) | x | x | x | x | -6% | -8%
CCOC(=O)c1cnc2c(Cl)c(Cl)ccc2c1NCCN1CCOCC1 | -2% | 5% | -6% | -24% | 40µM*! | 6%
O=C(CCl)N=c1sccn1Cc1ccc(Cl)cc1Cl | -8% | 9% | x | 12% | 13µM* | -1%
CCCC[C@]12Cc3ccccc3C(O1)c1c(cc(-c3ccccc3)oc1=O)O2 | -17%[6.58 µM] | -7%[11.5 µM] | -67% | x | 3.2µM* | x
O=C1OCC=C1NNC(=O)c1cccnc1 | 4% | 0% | x | 6% | 40µM* | 2%
COc1ccc2c(CNC3CCC(C)CC3)c(C(=O)O)n(Cc3ccc(F)cc3)c2c1 (stereo not drawn) | x | x | x | x | -1% | -8%
CCOc1ccc(C(=O)N(Cc2ccc(C(C)C)cc2)Cc2ccco2)cc1 | x | x | x | x | -1% | -8%
Cc1cccc(C)c1NC(=O)c1sc(-n2nc(C)c(Cc3ccccc3)c2C)nc1C | x | x | x | x | 5% | -3%
Cc1ncoc1C(=O)Nc1ccc2c(c1)OCCO2 | -12% | 16µM* | -1% | -12% | 14% | -29%
CC1=NN(c2ccccc2)C(c2ccco2)C1 (stereo not drawn) | x | x | x | 13% | x | 5%
Cc1ccc(C)n1-c1ccc(C(=O)/C=C/N(C)C)cc1 | 1% | -11% | x | -3% | 32µM* | -2%
O=C(CN1C(=O)COc2ccc(S(=O)(=O)NC3CCCC3)cc21)Nc1ccc(Cl)cc1 | x | x | x | x | 7% | -3%
CN1/C(=C\C=Nc2ccc3ccccc3c2)C(C)(C)c2ccccc21 | -32% | 4% | -18% | x | -20% | x
CN(C)S(=O)(=O)c1ccc2c(c1)N(CC(=O)NCc1cccc(Br)c1)C(=O)CS2 | x | x | x | x | 14% | -1%
Cc1ccc(C)c(Oc2ncnc(N)c2[N+](=O)[O-])c1 | 1% | 4% | -7% | 2% | -15% | -1%
O=C(O)CC(C(=O)O)N1C(=O)/C(=C/C=C/c2ccco2)SC1=S (stereo not drawn) | 4% | -8% | 11% | 10% | 5µM* | u
O=C(Nc1ccc2nc(-c3ccco3)c(-c3ccco3)nc2c1)N1CCN(c2ccccn2)CC1 | -3% | 1% | u | 1% | 2µM* | u
CCOC(=O)c1cnc2c(C)c(C)ccc2c1NCCN1CCOCC1 | -3% | -3% | 24% | -7% | 6% | -12%
COc1cc([N+](=O)[O-])ccc1NC(=O)N1CCC2(CC1)Nc1ccccc1-n1cccc12 | x | x | x | x | -3% | -2%
SMILES | SARS PLpro yeast | LmPK inhibitor | NS1 function inh | RE007 growth inh | Sm TGR inh | Tb PYK inh
CCCN1Cc2cccc(C(=O)Nc3cccc(C(=O)OCC)c3)c2C1=O | x | x | x | x | -3% | -3%
COc1ccc(-c2csc(NC(=S)NC(=O)/C=C/c3ccco3)n2)cc1OC | -8% | 0% | 24% | 6% | -6% | -5%
O=c1[nH]c2cc3c(cc2cc1CN(Cc1cccnc1)Cc1nnnn1Cc1ccco1)OCCO3 | 0% | 1% | 18% | -14% | 14µM* | 0%
O=c1c2ccccc2sn1-c1ccc(F)cc1 | 3% | x | x | 5.6µM* | -15% | 8.9µM*
CCS(=O)(=O)c1ncc(Cl)c(C(=O)Nc2ccc(S(=O)(=O)N(C)c3ccccc3)cc2)n1 | 1% | 0% | -1% | 5% | 0.5µM* | 7%
COc1cc2c(N3CCN(C(=O)Nc4ccc(OC(C)C)cc4)CC3)ncnc2cc1OCCCN1CCCCC1 | x | x | x | x | x | -1%
COc1cc(C(=O)Nc2cccc(OCc3cc(=O)n4c(C)csc4n3)c2)cc(OC)c1OC | x | x | x | x | 0% | 1%
COC(=O)C1=C(O)/C(=C\c2ccc(CNS(=O)(=O)c3ccccc3)o2)N=C1C | 0% | 1% | 5% | 18% | 40µM* | -16%
COc1ccc(NN=Nc2nc3c([nH]2)c(=O)n(C)c(=O)n3C)cc1 | 1% | -5% | 5% | 5% | 18µM* | u
Cc1ccc(N=c2c([N+](=O)[O-])nn(-c3ccc4c(c3)OCCO4)n2O)c(Cl)c1 | 1% | -9% | x | x | 4.5µM* | x
CC1(C)CC(=O)C(C=NCCN2CCN(C(=O)c3ccc(Br)cc3)CC2)=C(O)C1 | u | 3% | -9% | 22% | 28µM* | -7%
CC[C@@H](CO)NC(=O)[C@@H]1C=C2c3cccc4c3c(cn4C)C[C@H]2N(C)C1 | 3% | -2% | 23% | -14% | 8.9µM* | 2%
CC1(C)O[C@H]2[C@@H](c3[nH]nc4c(=O)[nH]c(=O)[nH]c34)OC[C@H]2O1 | x | x | -6% | x | x | x
CCN(CC)c1ccc(/C=C2\C(=O)c3ccc(C(=O)O)cc3C2=O)cc1 | -26% | -21% | -40% | -20% | 0% | 25µM*
CNc1ccc(Br)cc(C(=O)/C=C/c2cccc(OC)c2OC)c1=O | -22% | 0% | 10% | -10%[3.69 µM] | 7.1µM* | x
COc1cc(/C=C/C(=O)O)cc(OC)c1O | x | x | x | 2%[18.4 µM] | x | 4%
CC(C)(CCc1nc2ccccc2[nH]1)C(=O)O | x | x | 3% | x | x | x
Cc1ccc(N=C2NC(=O)S/C2=C\c2ccco2)cc1 | 5% | -7% | 18% | 3% | -30% | 8%
O=Cc1ccc(-c2nc3ccccc3s2)o1 | -4% | 16µM* | -35% | -10% | x | -13%
CS(=O)(=O)n1nc(OC(=O)c2cc(Br)ccc2Cl)cc1N | -1% | 0% | x | 2% | 5µM* | -12%

High-throughput results as filed in PubChem.
